Source: PubChem (National Center for Advancing Translational Sciences (NCATS))
Rows were chosen to be rich in hits. Some 10% of all compounds tested hit in one or more screens of this group.
KinaseGlo FLuc: counter-screen: inhibitors of Kinase-Glo firefly luciferase. Q27757. Kinase-Glo luciferase, ATP luminescence, 8 min. Potency, µM (titrated, usually from 38.3 µM), for inactives: top-dose activity change, negative = inhibition, hits mostly inhibitors. 0.28% of 200,000 active. AID 1379; active = well fitted inhibition curve with a large enough effect; inconclusive = small, poorly fitted or top-dose-only effect; also: potency is read from the fitted curve at half-maximal effect; % is scaled to controls: 0 for no effect and ±100 for the full control effect; nearly all actives have a fitted effect of over 60% in size
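Kinase-Glo luciferase light output from ATP and luciferin was measured with 10 uM ATP, within the enzyme's linear range. Buffer: 50 mM imidazole pH 7.2, 50 mM KCl, 7 mM MgCl2, 0.01% Tween 20, 0.05% BSA; luminescence read after 8 min at ambient temperature.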
ALDH1A1 inh-1: inhibitors of human aldehyde dehydrogenase 1A1 | P00352 | Purified ALDH1A1, NADH fluorescence, propionaldehyde substrate | Potency, µM (top dose mostly 75.3 µM), for the others: at the top dose activity, negative = inhibition, usual class: inhibitors | 7.3% of 220,000 active | AID 1030;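 also: potency is read from the fitted curve at half-maximal effect; plate controls were no enzyme wells and a reference inhibitor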
Target sequence (P00352 whole entry, looked up): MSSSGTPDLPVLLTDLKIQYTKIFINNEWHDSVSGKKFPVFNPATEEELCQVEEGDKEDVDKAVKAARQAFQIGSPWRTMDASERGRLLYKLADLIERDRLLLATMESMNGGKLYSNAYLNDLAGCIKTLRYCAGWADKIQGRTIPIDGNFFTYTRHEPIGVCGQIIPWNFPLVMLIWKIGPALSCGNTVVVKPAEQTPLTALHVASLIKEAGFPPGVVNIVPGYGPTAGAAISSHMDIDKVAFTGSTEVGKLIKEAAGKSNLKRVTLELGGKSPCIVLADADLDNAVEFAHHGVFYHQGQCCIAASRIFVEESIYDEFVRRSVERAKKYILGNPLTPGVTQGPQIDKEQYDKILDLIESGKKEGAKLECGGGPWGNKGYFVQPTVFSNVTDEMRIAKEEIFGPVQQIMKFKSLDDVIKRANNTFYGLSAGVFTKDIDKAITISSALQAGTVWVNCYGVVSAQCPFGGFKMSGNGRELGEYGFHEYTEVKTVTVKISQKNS
HPGD block: blocks human HPGD enzyme activity; purified HPGD, NADH fluorescence kinetic, PGE2 substrate; Potency, µM, for the others: at the top dose activity change, negative = inhibition, usual class: inhibitors; 4.3% of 150,000 active; also: potency is read from the fitted curve at half-maximal effect; % is scaled to controls: 0 for no effect and ±100 for the full control effect
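NADH formation kinetics: reaction with 30 uM PGE2 and 1 mM NAD+ (final), 20 nM enzyme, Tris-HCl pH 8 with Tween 20, after 15 min compound preincubation at room temperature. Fluorescence change, last versus first of five reads.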
PNC inhibitor: perinucleolar compartment assembly inhibition; PC3M PTB-GFP, PNC prevalence imaging, 16 h; active compounds read low; 3.1% of 140,000 active; activity change (PNC), negative = inhibition, % at 10 µM;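 active = readout at or below -70, meaning at least 70% loss of cells showing the perinucleolar compartment, a nuclear body marking cancer cells; inconclusive = readout between -30 and a set limit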;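 also: plate controls were DMSO wells for no effect and camptothecin positive control wells for full effect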
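PC3M cells stably expressing PTB-GFP, 750–1000 cells/well, treated 16 h at 37 °C with compound (23 nl of library stock), in duplicate. After paraformaldehyde fixation and Hoechst stain, imaged at 20x; PNC prevalence scored by image analysis.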
LMNA splice mod: modulators of lamin A splicing; HeLa LMNA splicing GFP/RFP minigene ratio, 48 h; Potency, µM (highest dose often 46.1 µM), inactives show at the top dose ratio change, negative = inhibition, hits mostly inhibitors; 0.01% of 200,000 active; AID 1487; active = well fitted inhibition curve with a large enough effect in the signal ratio, with a control signal flat, not every such curve was filed as active; inconclusive = small, poorly fitted or top-dose-only effect, or effect the other way, or a change in a side signal; the % refers to the signal ratio; also: potency is read from the fitted curve at half-maximal effect; % is scaled to controls: 0 for no effect and ±100 for the full control effect
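S3 HeLa cells stably expressing lamin A-EGFP splicing minigene plus DsRed2, 600 cells/well, 48 h compound exposure at 37C. Laser-scanning cytometry; analysed as GFP (500-530 nm)/RFP (575-640 nm) total intensity ratio; 0.5% DMSO vehicle.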
ALDH1A1 inh-2: Blocks ALDH1A1 NADH production, follow-up; shares compounds with ALDH1A1 inh-1; purified ALDH1A1, NADH fluorescence, propionaldehyde/NAD+; Potency, µM (top dose mostly 57.1 µM), for inactives: top-dose activity change, negative = inhibition, hits mostly inhibitors; 90% of 90 active; AID 493210; calls by dose curve
Active calls of the source: *; ? = inconclusive; . = not tested or not shown; [ ] = another dose, or the depositor's remark. Unless noted, calls follow the shape of the dose curve; as a rule, active = well fitted inhibition curve with a large enough effect (not every such curve was filed as active); inconclusive = small, poorly fitted or top-dose-only effect, or another doubt; inactive = no such curve, though single readings can be large or run the other way.

SMILES	KinaseGlo FLuc	ALDH1A1 inh-1	HPGD block	PNC inhibitor	LMNA splice mod	ALDH1A1 inh-2
O=C(CC(Nc1ccccc1Cl)C(=O)O)c1ccccc1 (centres undefined)	-2%	0.13µM*	.	.	.	-24%
COc1ccc(C(=O)c2cc3c(cc2[N+](=O)[O-])OCCO3)cc1	1%	?	.	.	.	.
COc1ccc(S(=O)(=O)NCC2CCCN(C(=O)c3ccccc3)C2)cc1 (centres undefined)	3%	0.2µM*	.	.	.	0.2µM*
O=C(Nc1ccc(Cl)c(C(F)(F)F)c1)c1nc2ccccc2nc1N1CCCCC1	.	.	.	.	6%[46 µM]	.
Cn1c(SCC(=O)Nc2ccc3c(c2)OCCO3)nnc1-c1ccco1	.	0.032µM*	.	?	-6%	25µM*
O=C1O/C(=C/Br)CCC1c1cccc2ccccc12 (centres undefined)	-2%	0.5µM*	20µM*	.	?	0.63µM*
COc1ccc(Nc2nnc(SCC(=O)NC(=O)Nc3ccc4c(c3)OCCO4)s2)cc1	-2%	-10%	.	.	?	.
Cc1ccc(CCNC(=O)c2c3c(nc4ccccc24)C(=O)N(C2CCCCC2)C3)cc1	.	.	.	.	-7%[46 µM]	.
COc1cc([C@@H]2c3cc4c(cc3[C@@H](O[C@@H]3O[C@H]5CO[C@@H](C)O[C@@H]5[C@@H](O)[C@H]3O)[C@@H]3COC(=O)[C@@H]23)OCO4)cc(OC)c1O	2%	-1%	-10%	.	.	.
COc1ccc(S(=O)(=O)NCC2CCCN(C(=O)c3sccc3C)C2)cc1 (centres undefined)	0%	0.18µM*	.	.	?	0.089µM*
CCc1nnc(NC(=O)NCN2C(=O)C3C4C=CC(C4)C3C2=O)s1 (centres undefined)	-2%	-9%	8%	14	2%	.
CCOC(=O)N1CCN(Cc2nc3c(c(=O)n(C)c(=O)n3C)n2Cc2cccc(C)c2)CC1	-2%	0.079µM*	-13%	18	3%	0.063µM*
CCN(CC)c1nn2c(=O)c(C(=O)NCc3ccc(F)cc3)cnc2s1	.	.	.	.	11%[46 µM]	.
O=C(N/N=C/c1coc2ccccc2c1=O)c1cc(O)cc(O)c1	-1%	?	.	.	.	.
O=C(CN(Cc1ccccc1)C(=O)c1cc2c(s1)CCC2)NCc1cccs1	-2%	0.45µM*	-1%	30	1%	0.071µM*
CCOC(=O)N1CCN(Cc2nc3c(c(=O)n(C)c(=O)n3C)n2Cc2cccc3ccccc23)CC1	15%	0.1µM*	-6%	22	?	0.04µM*
CO[C@@H]1COC(=O)[C@H]2CCCN2C(=O)C/C=C\[C@@H](C)[C@H](OC)COC(=O)[C@H]2CCCN2C(=O)C/C=C\[C@H]1C	.	-2%[13.5 µM]	.	.	.	.
Cc1nc(N2CCN(C)CC2)[nH]c(=O)c1Cc1cccc2ccccc12	4%	?	-14%	-2	-3%	.
CC(C)c1nc(N(C)S(C)(=O)=O)nc(-c2ccc(F)cc2)c1/C=C/C(O)CC(O)CC(=O)O (centres undefined)	-2%	0.22µM*	-5%	.	?	0.13µM*
COc1ccc(S(=O)(=O)NCC2CCCN(C(=O)CC3CCCC3)C2)cc1 (centres undefined)	-3%	0.79µM*	.	.	19%[46 µM]	0.89µM*
Cc1c(Cl)cccc1NC(CC(=O)c1ccccc1)C(=O)O (centres undefined)	0%	0.32µM*	-16%	-83*	?	-21%
Cc1ccc(C(=O)Nc2nnc(SCc3cc(=O)n4ccc(C)cc4n3)s2)cc1	.	.	.	.	2%[46 µM]	.
O=C(CSc1ncn[nH]1)NC12CC3CC(CC(C3)C1)C2	-5%	-15%	-18%	32	-2%	.
COc1ccc([N+](=O)[O-])cc1NC(=O)C(C)N1CCN(C(=O)c2ccco2)CC1 (centres undefined)	3%	1.3µM*	.	.	.	3.2µM*
Cc1ccc(C)c(NC(=O)CSc2nc(=O)n(Cc3ccncc3)c3c2CCC3)c1	.	.	.	.	-6%[46 µM]	.
O=c1cnc2cnc(N3CCOCC3)nc2n1C[C@H]1CCCO1	-2%	?	?	.	.	.
